In PubChem BioAssay AID492956 (The Scripps Research Institute Molecular Screening Center, 2010) one finds inhibition data, which are given here for 26 molecules.

Screen size: about 340,000 compounds; about 3,300 (0.97%) were called active. The sample holds actives, similar compounds and a random draw of the others, so the mix is not that of the screen.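 Rule for the calls: active = inhibition above the mean over all tested compounds plus 3 SD (cut at about 30% in these data); inactive = the rest.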

For this experiment, the target named is Platelet-activating factor acetylhydrolase 2, cytoplasmic (Homo sapiens) (UniProt Q99487). Kind of experiment: PAFAH2 enzyme inhibitors, primary screen, biochemical, fluorescence polarization, human (AID 492956).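 Note: inhibitors block probe labeling of enzyme so polarization drops; 0% = enzyme with DMSO and 100% = wells lacking PAFAH2 protein.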 To be noted: recombinant PAFAH2, FP-rhodamine activity probe, at 3.39 µM, active compounds read high. For orientation: Polarisation of emitted light reports the rotation of a fluorescent probe.
Regarding `CC1CC(C)CN(C(=O)COC(=O)c2ccc3ncsc3c2)C1` (stereo unspecified), the inhibition (usually the change of the read-out against control, counted positive when it falls) was 9.71% (inactive).

As for `CCC(C)N1C(=S)SC(C)(C)C1N(O)C(=O)NC1CCCCC1` (stereo unspecified), the inhibition is 0.18% (inactive).

Turning to `Cn1cccc1C(=O)OCC(=O)NCCc1ccccc1`, the inhibition was 12.9% (inactive).

With `CCO/C=C1\C(=O)N(c2ccc(OCC)cc2)C(=O)c2ccccc21`, the inhibition was 5.93% (inactive).

With `CCn1ccnc1CNC(=O)CC1C(=O)NCCN1CCCc1ccccc1` (stereo unspecified), the inhibition was -0.69% (inactive).

Regarding `Cn1c2c(c(=O)n(C)c1=O)CN(Cc1ccco1)CN2`, the inhibition was -2.71% (inactive).

In the case of `CC1(C)NC(=O)N(CC(=O)Nc2cc(C(F)(F)F)cc(C(F)(F)F)c2)C1=O`, the inhibition was 2.33% (inactive).

As for `O=C1C2(c3ccccc3)CN(CCCO)CC1(c1ccccc1)CN(CCCO)C2`, the inhibition is 7.66% (inactive).

For `COC(=O)C1=C(C)NC(=S)NC1c1ccc(OCC(=O)N2CC(C)OC(C)C2)c(OC)c1` (stereo unspecified), the inhibition is -0.58% (inactive).

On to `CCCCCN1CC(O)=C(c2nc(-c3ccc(Cl)cc3)cs2)C1=N`, for which the inhibition was -0.6% (inactive).

Consider `CCCCNC(=O)N(O)C1N(/N=C/c2ccc(N(C)C)cc2)C(=S)SC1(C)C` (stereo unspecified), for which the inhibition is 39% (active).

In the case of `Cc1ccc(S(=O)(=O)NCC(=O)N2CCOCCOCCOCCOCC2)cc1`, the inhibition is -0.46% (inactive).

Take `Cc1cc(=O)oc2c3c(cc(OCC(=O)N[C@H](C(=O)O)c4ccccc4)c12)OC(C)(C)CC3`: the inhibition is 18.3% (inactive).

As for `COc1ccccc1CSc1ncc(-c2ccc([N+](=O)[O-])cc2)[nH]1`, the inhibition was 12% (inactive).

Take `Cc1cc(-n2cnc(-c3cn(C)nc3C)n2)no1`: the inhibition was 2.99% (inactive).

On to `Cc1c(Cl)cnc(NC(=O)COC(=O)c2ccc(S(=O)(=O)NCc3ccco3)cc2)c1Cl`, for which the inhibition is 22.8% (inactive).

With `COCCCn1c(Cc2csc(Nc3cccc(Cl)c3)n2)nnc1SCC(=O)OC1CCCCC1`, the inhibition is 0.44% (inactive).

For `O=C1NN(c2ccccc2)C(=O)/C1=C/c1ccc(-c2cccc(C(=O)O)c2)o1`, the inhibition was 24.1% (inactive).

As for `Cc1cc(C(=O)NCCc2ccc(Cl)cc2)c(C)o1`, the inhibition was 4.91% (inactive).

Regarding `Oc1ccccc1C1=NN(c2ccccc2)C(c2ccccc2)C1` (stereo unspecified), the inhibition was 2.45% (inactive).

In the case of `O=C(COC(=O)c1ncc(Cl)c(Cl)c1Cl)NCc1cccs1`, the inhibition is -5.72% (inactive).

As to `CC(C)C1N=C2c3ccccc3N=C(SCC(=O)c3ccc(O)c(O)c3)N2C1=O` (stereo unspecified), the inhibition is 43.8% (active).

`Cc1cc(C)cc(NC(=O)COC(=O)c2cc(C)oc2C)c1`: the inhibition is 60.9% (active).

For `COc1ccc(/C=C/C(=O)OCC(=O)NCc2cccs2)cc1OC`, the inhibition is 49.4% (active).

Turning to `O=C(CNS(=O)(=O)c1ccccc1)NCC(=O)OCc1ccccc1F`, the inhibition was 10.3% (inactive).

Turning to `Cc1ccn2c(=O)nc(SCC(=O)NCc3ccc(F)cc3)nc2c1`, the inhibition is 10.6% (inactive).
